Test results from PubChem BioAssay AID651692 (Broad Institute, 2012).
Entries with a potency or affinity are not part of this list. Calls of active or inactive are those of the source.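 Rule for the calls: active = fitted half-maximal concentration for loss of cell signal no higher than twice the top valid tested concentration; inconclusive = flat curve at 30 to 70% inhibition, or poor fit; inactive = flat within 30%, signal rise, or potency above limit.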

experiment: cytotoxicity toward MDA-MB-231 breast cancer cells – cell-based, CellTiter-Glo luminescence, cherry-pick, cytotoxicity control for RAD54 inhibitor project, dose response (AID 651692); conditions: MDA-MB-231 viability, 24 h; series mostly up to 26 µM;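 note: more negative values mean stronger loss of viable cell signal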

| SMILES | outcome |
| --- | --- |
| NCCN1CCN(CCN)CC1 | inactive |
| CN1CCN(c2nc(-c3cccs3)nc3ccccc23)CC1 | inactive |
| COc1ccc(OC)c2c(C)cc(NCCN3CCOCC3)nc12 | inactive |
| Cn1c(C(=O)NCCCN2CCOCC2)cc2c(=O)n(C)c3ccccc3c21 | inactive |
| CC(CCCN1CCCC1)Nc1ccnc2cc(Cl)ccc12 (stereo unspecified) | inactive |
| O=C(Nc1cccc([N+](=O)[O-])c1)c1cc(S(=O)(=O)N2CCOCC2)cs1 | inactive |
| O=C1c2cccc3cccc(c23)C(=O)N1CCCn1ccnc1 | inactive |
| Cc1ccc2oc(=O)c3cc(C(=O)NCCCN4C(C)CCCC4C)sc3c2c1 (stereo unspecified) | inactive |
| Cc1ccc2nc3c(cc(C(=O)NCCN4CCOCC4)c(=N)n3CCCN3CCOCC3)c(=O)n2c1 | inactive |
| Cc1cccc(Cn2c(Sc3nc(C)cs3)nc3c2c(=O)[nH]c(=O)n3C)c1 | inactive |
| Cc1cccn2c(=O)c3cc(C(=O)NCCc4ccccc4)c(=N)n(CCCn4ccnc4)c3nc12 | inactive |
| Cc1ccc(-c2nc(NCCCN(C)C)c3ccccc3n2)cc1 | inactive |
| CC1CCCCC1NC(=O)C1Cc2ccccc2CN1S(C)(=O)=O (stereo unspecified) | inactive |
| CCN(CC)CCNC(=O)c1cc2c(=O)n(C)c3ccccc3c2s1 | inactive |
| CCN(CC)CCNC(=S)Nc1ccc2nc(N3CCN(CC)CC3)cc(C)c2c1 | inactive |
| Cc1c(O)c(CN(C)C)cc2c1oc(=O)c1ccccc12 | inactive |
| COc1cccc(-c2cc3nc(NCCCN(C)C)n(C)c(=O)c3s2)c1 | inactive |
| CNC(C)C#Cc1ccc2oc3cccc(OC)c3c(=O)c2c1 (stereo unspecified) | inactive |
| CCCN(CCC)CCCNC(=O)c1cc2cc3ccc(OC)cc3nc2o1 | inactive |
| COc1cccc(-c2cc(NC=O)c3ncc(-c4cccc(C(=O)NCCN(C)C)c4)n3c2)c1 | inactive |
| Cc1c(CN(C)C)c2c(n1C)C(=O)c1ccc(Br)cc1-2 | inactive |
